From PubChem BioAssay AID651644 (National Center for Advancing Translational Sciences (NCATS), 2012)
In all, about 360,000 compounds went through this assay and about 750 (0.21%) were called active. Inconclusive results (about 2%) are left out. The sample holds actives, similar compounds and a random draw of the others, so the mix is not that of the screen. A number with no mark means an inactive call. The call rests on the fitted dose curve; in most records, active means well fitted falling curve with a large enough effect; inconclusive means small, poorly fitted or top-dose-only effect; inactive means no such curve, though single readings can be large or run the other way.

Assay: qHTS Assay for Inhibitors of the HIV-1 protein Vpr; further: nearly all actives have a fitted effect of over 50% in size
Settings: S. pombe RE007 Vpr strain, BacTiter-Glo ATP luminescence, 24 h; series mostly up to 92.2 µM; activity change, negative = less growth: at the top concentration
Source text: Human immunodeficiency virus type 1 (HIV-1), the causative agent of AIDS, contains a protein called viral protein R (Vpr) that plays an important role in the viral life cycle and the pathogenesis of HIV-1.
These Vpr specific activities include cytoplasmic-nuclear shuttling, induction of cell cycle G2 arrest and cell killing. The cytoplasmic-nuclear shuttling is believed to participate in nuclear transport of the proviral integration complex (PIC). The cell cycle G2 arrest induced by Vpr is thought to suppress human immune functions by preventing T cell clonal expansion and to provide an optimized cellular environment for maximal levels of viral replication. In addition, Vpr induces apoptosis, which may contribute to the depletion of CD4 T cells in HIV-infected patients. Since the Vpr-specific activities have been linked to such clinical manifestation of AIDS as activation of viral replication, suppression of host immune responses and depletion of CD4+ T-lymphocytes, identification of new molecular probes that can inhibit the Vpr activities could potentially provide a new approach to reduce Vpr-mediated detrimental effects in HIV-infected patients, and thus prolong patient's lives. Currently, there are no anti-Vpr drugs.
A fission yeast (Schizosaccharomyces pombe) model system for the Vpr studies has been developed which measures HIV-1 Vpr-induced cell death. This assay will be used for to screen the NIH Molecular Libraries Small Molecule Repository (MLSMR) identify small molecule HIV-1 Vpr inhibitors.
NIH Chemical Genomics Center [NCGC]
NIH Molecular Libraries Probe Centers Network [MLPCN]
Assay Submitter (PI): Richard Zhao, University of Maryland
The fission yeast RE007 strain was used, which carries a single integrated copy of HIV-1 vpr gene in the yeast chromosome. The starting culture was frozen stock 100ul of yeast RE007 in 150ml of *PMG+AL medium, Incubation in 30 degree plus 99% humidity for 18 hours. Next day dispensed 2.5ul of PMG+AL medium in each well to 1536 well white solid plate, then 23nL compound were delivered to each well using a pin tool. Check OD for overnight culture and add cell density at 0.01 for each well, incubation in 30 degree plus 99% humidity for 24 hours. After add 5 ul of *BacTiter/Glo detect reagent to each well at room temperature for 5 minutes then to red out results with Viewlux CCD camera.
On the % scale 0 is the no-effect control and ±100 the full control effect.

Compound | activity change, negative = less growth [%] | Potency
CC(C)CC1(C(=O)NCc2ccccn2)C=CCN1C(=O)c1ccccc1 (stereo unspecified) | -16.5 | 
CCn1cc(C(=O)N[C@@H](C)C(=O)NCCO)c(=O)c2cc3c(cc21)OCO3 | 8.19 | 
CSCCC(NS(=O)(=O)c1ccc2c(c1)oc(=O)n2C)C(=O)NC1CCCc2ccccc21 (stereo unspecified) | 5.96 | 
CC1CCN(C(NC(=O)c2ccco2)C(=O)c2ccccc2)CC1 (stereo unspecified) | 9.19 | 
COc1cc(/C=N/NC(=O)Nc2ccccc2)ccc1OCCOc1ccccc1C | 12.1 | 
CCCCOC(=O)c1ccc(N2C(=O)CC(N3CCN(C/C=C/c4ccccc4)CC3)C2=O)cc1 (stereo unspecified) | -15.3 | 
CC(C)C(c1nnnn1C1CCCCC1)N1CCN(C(=O)c2ccco2)CC1 (stereo unspecified) | -6.16 | 
Cc1ccccc1OCC(=O)NCC(=O)OCC(=O)c1ccc2ccccc2c1 | -1.1 | 
COc1cccc(C(=O)N/N=C(\C)c2cccc(NC(=O)c3ccc(F)cc3)c2)c1OC | 4.97 | 
CCOC(=O)c1c(Cc2ccc(Cl)cc2)c[nH]c1C | -1.99 | 
CC(C)(C)C(=O)Nc1ccc(C(=O)N/N=C/c2ccccc2OC(=O)c2ccc(Cl)cc2Cl)cc1 | -4.71 | 
COc1ccc(C(=O)CN2C(=O)NC3(CCc4ccccc43)C2=O)c(OC)c1 (stereo unspecified) | -0.673 | 
O=C(CP(=O)(c1ccccc1)c1ccccc1)N1CCOCC1 | -11.2 | 
Cc1[nH]c(C)c(S(=O)(=O)N2CCC(C)CC2)c1C(=O)N1CCCC1 | 16 | 
Cc1nn(C)c(C)c1S(=O)(=O)N1CCc2ccccc21 | 12.9 | 
COc1ccc(N2CCN(C3CC(=O)N(c4ccc5c(c4)OCCO5)C3=O)CC2)cc1 (stereo unspecified) | 13.6 | 
O=C(Nc1nnc(C2COc3ccccc3O2)o1)c1ccc(F)cc1 (stereo unspecified) | -17.2 | 
S=C(Cc1ccc(Cl)cc1)N1CCOCC1 | -11.5 | 

Compound | activity change, negative = less growth [%] | Potency
COc1cccc(C(C(=O)NC2CCCC2)N(C(=O)c2ccco2)c2cccc(C(C)=O)c2)c1OC (stereo unspecified) | -5.9 | 
COc1ccc(CCN2C(=O)CC(N3CCC(C(N)=O)CC3)C2=O)cc1OC (stereo unspecified) | -26.9 | 
O=C1C(Cl)=C(Oc2ccccc2)C(=O)c2ccccc21 |  | 3.16 µM (active)
CC1(C(=O)Nc2ccc3c(c2)OCCO3)CSCC(=O)N1CCOc1ccccc1 (stereo unspecified) | -4.71 | 
Cc1ccc(-c2nn(-c3ccc(F)cc3)cc2C(=O)NCC(c2cccs2)N2CCOCC2)cc1 (stereo unspecified) | 19.5 | 
O=C(c1cccc(Br)c1)N1CCN(C2=NS(=O)(=O)c3ccccc32)CC1 | -12.3 | 
O=C(Nc1ccccc1)c1nnsc1S(=O)(=O)c1ccc(Cl)cc1 |  | 6.31 µM (active)
COc1cccc2c1CCC(NC(C)=O)C2=O (stereo unspecified) | 8 | 
CCOc1ccc(C(=O)CCC(=O)NC2=NCCS2)cc1 | -25.9 | 
O=C(CC1OC(=O)c2ccccc21)NC1CCCCC1 (stereo unspecified) | -24.1 | 
O=C(OCC(O)C(O)COC(=O)c1ccccc1)c1ccccc1 (stereo unspecified) | 11 | 
O=C(OCC(=O)N1CCN(c2ccccc2)CC1)c1ccc([N+](=O)[O-])s1 |  | 39.8 µM (active)
CCOc1ccc(C(=O)CCN2CCOCC2)cc1 |  | 39.8 µM (active)
Cc1ccc2c(Cl)c(C(=O)Nc3nn[nH]n3)sc2c1 | 2.79 | 
O=C(N/C(=C/c1ccc(Cl)cc1)C(=O)N1CCCCC1)c1ccco1 | 0.0675 | 
O=c1c2ccccc2ncn1CCc1ccncc1 | -15.9 | 
Cc1cccc(C(=O)OCC(=O)NCC(C)C)c1O | 4.4 | 
O=C1CSC(=S)N1/N=C/c1ccc(O)c([N+](=O)[O-])c1 |  | 28.2 µM (active)
